Laboratory results: PubChem BioAssay AID720532 (National Center for Advancing Translational Sciences (NCATS), 2013)
Several values for one entry are separate records, joined by “and”; a condition that tells them apart may be missing. Identical values can stand only once. Out of some 18,000 compounds screened, about 1,200 (6.7%) were called active. Another 16% or so got no clear call; they are omitted. Calls come from the whole dose curve; tested in HEK293 cells. Shown is part of a subset that was picked to be rich in actives. A structure can be active in one record and inactive in another.

assay: qHTS for Inhibitors of binding or entry into cells for Marburg Virus; conditions: Marburg virus pseudotype entry/binding inhibition, cell-based; series mostly up to 49.2 µM; activity change, negative = inhibition: at the top concentration
% is set by controls: 0 for no effect and ±100 for the full control effect; potency is the fitted concentration of half-maximal effect.

| Compound | activity change, negative = inhibition | Potency |
| --- | --- | --- |
| COC(=O)C1=C(C)N(Cc2ccccc2)C(=NCCc2ccc([N+](=O)[O-])cc2)NC1c1cccc(F)c1 (stereo unspecified) | 9.24% [at 8.59 µM] (inactive) | – |
| COC(=O)[C@@]1(C=C[C@@H](C)[C@H](OC)c2ccccc2Br)[C@@H]2Oc3ccccc3[C@@H]21 | 4.01% [at 8.59 µM] (inactive) | – |
| CCOC(=O)N1CCC(N2CCOc3ccc(CN4CCC(O)(c5cccnc5)CC4)cc3C2)CC1 | -28.6% (inactive) | – |
| CC(=O)[O][Sn]([c]1ccccc1)([c]1ccccc1)[c]1ccccc1 | – | 1 µM (active) |
| COC(=O)Nc1nc2ccc(Sc3ccccc3)cc2[nH]1 | -40.1% [at 17.8 µM] (inactive) | – |
| CCC(C(=O)OCCN(CC)CC)c1ccccc1 (stereo unspecified) | 2.21% (inactive) | – |
| CCOC(OCC)OCC | 4.67% (inactive) | – |
| CC[C@H](C)[C@H](NC(=O)[C@H](Cc1ccc(O)cc1)NC(=O)[C@@H](NC(=O)[C@H](CCCN=C(N)N)NC(=O)[C@@H](N)CC(=O)O)C(C)C)C(=O)N[C@@H](Cc1cnc[nH]1)C(=O)N1CCC[C@H]1C(=O)N[C@@H](Cc1ccccc1)C(=O)O | 2.69% (inactive) | – |
| CSc1ccccc1N1CCN(CCCCCC(=O)NC2CCCc3ccccc32)CC1 (stereo unspecified) | – | 10 µM (active) |
| C/C=C/C1=C(C(=O)O)N2C(=O)[C@@H](NC(=O)[C@H](N)c3ccc(O)cc3)[C@H]2SC1 | 33.3% (inactive) | – |
| CCCCOCC1CN(CCCC)S(=O)(=O)c2c(Oc3ccc(F)cc3)cccc2O1 (stereo unspecified) | -22.2% (inactive) | – |
| CC(C)(C)OC(=O)Nc1ccc(OCc2cn(CC(=O)c3ccc(O)cc3)nn2)cc1 | 17.5% (inactive) | – |
| COC(=O)[C@H]1[C@@H](c2ccccc2)NC(=O)O[C@@H]1C | 55.5% [at 8.59 µM] (inactive) | – |
| O=C(OCCN1CCOCC1)C1(c2ccccc2)CCCCC1 | – | inactive and 31.6 µM (active) |
| H-EHIPA-OH | 6.8% (inactive) | – |
| CCOC(=O)Cn1c(=O)sc2cccc(Cl)c21 | 17.7% (inactive) | – |
| CCCCCCCC[C@@H](O)/C=C/C=C/C=C\[C@@H](O)CCCC(=O)O | 0.476% (inactive) | – |
| CCCCN1CC(COCc2ccccc2)OCCS1(=O)=O (stereo unspecified) | 8.55% (inactive) | – |
| C[C@@H]1C[C@H]2CC[C@H](O2)[C@H](C)C(=O)O[C@@H](C)C[C@@H]2CC[C@@H](O2)[C@@H](C)C(=O)O[C@H](C)C[C@H]2CC[C@H](O2)[C@H](C)C(=O)O[C@@H](C)C[C@@H]2CC[C@@H](O2)[C@@H](C)C(=O)O1 | – | 0.631 µM (active) |

| Compound | activity change, negative = inhibition | Potency |
| --- | --- | --- |
| COc1cc(OC)c2c(c1Cl)OC1(C2=O)C(O)=CC(=O)CC1C (stereo unspecified) | -5.71% (inactive) | – |
| FC(F)(F)c1ccc(-c2nn3ncccc3c2-c2ccnc(Nc3ccc4c(c3)OCCO4)n2)cc1 | -23.2% (inactive) | – |
| CC(C)c1cc(C(=O)N2CCOc3ccc(CN4CCC(Oc5cccnc5)CC4)cc3C2)n[nH]1 | 25.6% (inactive) | – |
| COC(=O)N[C@@H](c1ccccc1)[C@]1(C(=O)OC)CCCC1=O | -27.3% [at 8.59 µM] (inactive) | – |
| COC(=O)[C@@H]1CC2=CC(=O)CC[C@]2(C)[C@@]23O[C@@H]2C[C@@]2(C)[C@@H](CC[C@@]24CCC(=O)O4)[C@H]13 | -2.79% (inactive) | – |
| COc1cc2c(cc1OC)[C@@H]1O[C@](CCCCN3C(=O)c4ccccc4C3=O)(C2)Oc2c1c(=O)oc1ccc(F)cc21 | 2.42% [at 8.59 µM] (inactive) | – |
| CCOCCOC(=O)C(C)Oc1ccc(Oc2ncc(C(F)(F)F)cc2Cl)cc1 (stereo unspecified) | 0.308% (inactive) | – |
| O=C1OCCN1C(=O)[C@H]1[C@H](c2ccccc2)C(c2ccc(F)cc2)=NN1c1ccccc1 | -2.52% (inactive) | – |
| O=C1CCC[C@@H]2CC(N3CCCCC3)C[C@@H]3CCN1[C@H]23 (stereo partly specified) | -18.6% (inactive) | – |
| Cc1cc(N(C)C)nc(Cl)n1 | 9.23% (inactive) | – |
| CN1C(=O)CN2CCc3ccccc3C2c2cc(Cl)ccc21 (stereo unspecified) | -3.29% (inactive) | – |
| C[C@H](CCC(=O)NCC(=O)O)[C@H]1CC[C@H]2[C@H]3[C@@H](C[C@@H](O)[C@]12C)[C@]1(C)CC[C@H](O)C[C@@H]1C[C@@H]3O | 7.66% [at 17.8 µM] (inactive) | – |
| COc1cccc(CC(=O)N2CCc3nc(COc4ccccc4)c4c(c3C2)CO[C@@H](C)C4)c1 | -8.64% [at 8.59 µM] (inactive) | – |
| COCCN1C(=O)N[C@@H](CCc2ccccc2)[C@H](C(C)=O)[C@H]1C | -2.21% [at 8.59 µM] (inactive) | – |
| CC(C)C(NS(=O)(=O)c1ccc(-c2ccc(Br)cc2)cc1)C(=O)O (stereo unspecified) | 8.03% (inactive) | – |
| COC(=O)CCCC1=CC2=C(c3ccccc3)C(=O)C(C)(OC(=O)C3CCCC3)C(=O)C2=CN1c1ccc(OC)cc1 (stereo unspecified) | -5.26% [at 8.59 µM] (inactive) | – |
| CC(C)CNc1cccc2c1S(=O)(=O)N[C@H](CC(C)C)CO2 | 21.9% (inactive) | – |
| O=C(O)C1CCN(c2ncnc3ccc(-c4ccccc4C(F)(F)F)cc23)CC1 | – | 112 µM (active) |
| O=C(O)C[C@@H]1NC(=O)[C@H](Cc2ccccc2)NC1=O | 2.12% (inactive) | – |

| Compound | activity change, negative = inhibition | Potency |
| --- | --- | --- |
| COc1ccc2c(c1)O[C@@H](c1ccc3c(c1)OCO3)[C@H](OC(=O)NCCc1ccc(OC)c(OC)c1)C2=O | -0.0132% (inactive) | – |
| CC[C@H](C)[C@H](NC(=O)[C@@H](N)CCC(=O)O)C(=O)N[C@@H](CC(C)C)C(=O)N[C@@H](CC(=O)O)C(=O)N[C@H](C(=O)N1CCC[C@H]1C(=O)N[C@@H](CO)C(=O)N[C@H](C(=O)O)[C@@H](C)O)C(C)C | -3.43% (inactive) | – |
| CC[C@]1(O)C(=O)OCc2c1cc1n(c2=O)Cc2cc3ccccc3nc2-1 | – | 2.82 µM (active) |
| NNc1nnc(NN)c2ccccc12 | 34.2% (inactive) | – |
| COC(=O)C/C=C/[C@@H](C)[C@H](NC(=O)OCC(Cl)(Cl)Cl)c1ccccc1 | -18.3% (inactive) | – |
| CCCCCC(=O)N1C[C@@H](O)[C@H](n2cc(C3CC3)nn2)C[C@H]1c1ccc(OC)cc1 | -17.1% (inactive) | – |
| CN1CCN2c3ccccc3Cc3ccccc3[C@@H]2C1 | – | 15.8 µM (active) |
| C#CCNc1ccc2c(c1)OC[C@@H](C)NS2(=O)=O | 20.1% (inactive) | – |
| C=C(C)C(=O)c1ccc(F)cc1 | 11.7% (inactive) | – |
| COC1CC(OC2CC[C@@]3(C=O)C4CC[C@]5(C)C(C6=CC(=O)OC6)CC[C@@]5(O)C4CC[C@]3(O)C2)OC(C)C1O (stereo partly specified) | – | 0.251 µM (active) |
| O=C(C1CCCCC1)N1C[C@@H](n2cc(C3CC3)nn2)[C@@H](O)C[C@@H]1c1ccccc1 | -1.69% (inactive) | – |
| CC(C)[C@H]1COCCS(=O)(=O)N1Cc1ccccc1-c1cccc2c1sc1ccccc12 | -18.2% (inactive) | – |
| COCCN1C(=O)N[C@@H](c2ccccc2)C(C(=O)OC)=C1C | -6.89% (inactive) | – |
| C=CCC(C)(O)c1ccco1 (stereo unspecified) | 0.192% (inactive) | – |
| CCCN(C/C=C\I)[C@@H]1CCc2cccc(O)c2C1 | – | 25.1 µM (active) |
| COC(=O)C1(C(C)=O)CC2=CC[C@H]3C(=O)N(c4ccccc4)C(=O)[C@H]3[C@@H]2Cc2ccccc2[C@@H]1C[N+](=O)[O-] (stereo partly specified) | inactive | – |
| CC(C)(C)OC(=O)N1CCC(C(=O)Nc2cccc(C(=O)NCCc3ccccc3)c2)CC1 | 27.7% (inactive) | – |
| COC12CC[C@@]3(C[C@@H]1C(C)(O)C(C)(C)C)[C@H]1Cc4ccc(O)c5c4[C@@]3(CCN1CC1CC1)[C@H]2O5 (stereo partly specified) | – | 15.8 µM (active) |
